# Values joined by “and” are separate entries in the source; they are usually repeats but may differ in a detail not shown here. Equal values may be shown once. Records with an inconclusive call do not appear. Entries that show only a call come without a potency. The source holds several records for some structures; these can differ, active in one and inactive in another. Active and inactive are the calls of the source. Unless noted, calls come from the whole dose curve; as a rule, active = well fitted curve in the direction sought with a large enough effect; inconclusive = small, poorly fitted or top-dose-only effect, or another doubt; inactive = no such curve, though single readings can be large; an effect the other way counts as inactive or inconclusive.
# Legend:
# [1] = target: Cytochrome P450 3A4 (Homo sapiens) (UniProt P08684); assay: qHTS Assay for Inhibitors and Substrates of Cytochrome P450 3A4 (AID 884); note: nearly all actives have a fitted effect of over 50% in size; note: potency is the fitted concentration of half-maximal effect
# Cytochrome P450 3A4 (Homo sapiens), sequence (P08684 whole entry, looked up): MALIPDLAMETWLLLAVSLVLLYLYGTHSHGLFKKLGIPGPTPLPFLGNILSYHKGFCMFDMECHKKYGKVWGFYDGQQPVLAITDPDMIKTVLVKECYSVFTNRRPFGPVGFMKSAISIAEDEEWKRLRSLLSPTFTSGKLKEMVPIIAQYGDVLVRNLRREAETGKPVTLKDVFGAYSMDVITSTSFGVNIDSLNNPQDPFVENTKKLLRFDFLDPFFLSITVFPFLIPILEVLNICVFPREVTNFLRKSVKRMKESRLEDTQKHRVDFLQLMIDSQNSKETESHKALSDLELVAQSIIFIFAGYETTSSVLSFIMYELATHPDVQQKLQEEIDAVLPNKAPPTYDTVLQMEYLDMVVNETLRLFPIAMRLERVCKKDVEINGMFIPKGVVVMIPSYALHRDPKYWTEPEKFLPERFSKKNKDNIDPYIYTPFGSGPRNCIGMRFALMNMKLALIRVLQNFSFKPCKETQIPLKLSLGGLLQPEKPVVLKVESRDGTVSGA
# In short: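 Luminescent readout of luciferin produced by CYP3A4 (20 nM) dealkylation of Luciferin-PPXE, 25 uM (its KM). NADPH-driven reaction ran 60 min at RT after 10 min compound preincubation; data scaled to 57 uM ketoconazole as 100% inhibition.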
# [2] = target: Muscarinic acetylcholine receptor M1 (Rattus norvegicus) (UniProt P08482); assay: qHTS Assay for Antagonists of Acetylcholine Muscarinic M1 Receptor: Kinetic Measurement of Intracellular Calcium Response (AID 943); note: nearly all actives have a fitted effect of over 75% in size; note: potency is the fitted concentration of half-maximal effect
# Muscarinic acetylcholine receptor M1 (Rattus norvegicus), sequence (P08482 whole entry, looked up): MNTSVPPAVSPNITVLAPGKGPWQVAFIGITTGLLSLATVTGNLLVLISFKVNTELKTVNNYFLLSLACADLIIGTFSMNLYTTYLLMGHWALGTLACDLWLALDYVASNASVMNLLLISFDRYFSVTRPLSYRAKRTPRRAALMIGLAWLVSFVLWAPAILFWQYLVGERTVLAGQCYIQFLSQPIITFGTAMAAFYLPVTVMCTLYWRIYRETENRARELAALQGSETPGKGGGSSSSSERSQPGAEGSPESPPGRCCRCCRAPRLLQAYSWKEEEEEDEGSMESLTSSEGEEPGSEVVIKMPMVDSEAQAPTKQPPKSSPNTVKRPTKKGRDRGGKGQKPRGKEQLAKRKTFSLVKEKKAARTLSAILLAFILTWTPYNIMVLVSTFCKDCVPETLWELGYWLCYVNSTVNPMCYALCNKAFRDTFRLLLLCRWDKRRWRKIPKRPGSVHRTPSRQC
# In short: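 Antagonism measured as reduction of carbachol-evoked (EC80, 100 nM final) calcium flux in rat M1-CHO cells after 10 min compound exposure. Fluo-4 signal read kinetically; ratio of maximal to basal fluorescence.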
# [3] = target: Muscarinic acetylcholine receptor M1 (Rattus norvegicus) (UniProt P08482); assay: qHTS Assay for Antagonists of Acetylcholine Muscarinic M1 Receptor: Measurement of IP-One Response (AID 944); note: nearly all actives have a fitted effect of over 75% in size
# In short: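 IP1 accumulation measured via TR-FRET between d2-IP1 and Eu-cryptate anti-IP1 antibody after carbachol (200 nM, EC80) stimulation for 30 min; rat M1-transfected CHO cells received compound 10 min before agonist.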
# [4] = target: Pyruvate kinase PKM (Homo sapiens) (UniProt P14618); assay: qHTS Assay for Activators of Human Muscle Pyruvate Kinase (AID 954; active = well fitted curve in the direction sought with a large enough effect, not every such curve was filed as active)
# Pyruvate kinase PKM (Homo sapiens), sequence (P14618 whole entry, looked up): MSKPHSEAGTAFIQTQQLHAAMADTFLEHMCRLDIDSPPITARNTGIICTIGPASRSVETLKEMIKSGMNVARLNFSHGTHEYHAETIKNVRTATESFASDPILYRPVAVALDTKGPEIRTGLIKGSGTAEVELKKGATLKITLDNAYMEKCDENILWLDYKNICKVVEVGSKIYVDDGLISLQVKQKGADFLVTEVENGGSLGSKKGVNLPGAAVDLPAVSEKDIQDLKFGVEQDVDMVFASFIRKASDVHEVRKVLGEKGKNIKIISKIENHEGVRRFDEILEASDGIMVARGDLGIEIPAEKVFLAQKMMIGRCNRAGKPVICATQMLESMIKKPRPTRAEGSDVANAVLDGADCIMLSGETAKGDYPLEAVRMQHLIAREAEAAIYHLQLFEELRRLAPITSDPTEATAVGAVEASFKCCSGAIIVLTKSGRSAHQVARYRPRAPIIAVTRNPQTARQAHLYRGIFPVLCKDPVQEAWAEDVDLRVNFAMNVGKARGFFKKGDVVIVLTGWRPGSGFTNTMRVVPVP
# In short: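 A coupled luminescent readout tracked ATP made from ADP by purified PKM2. Final conditions included 0.1 nM enzyme, PEP and ADP at 0.5 and 0.1 mM, pH 7.2 imidazole buffer with BSA, and a one-hour room-temperature reaction.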
# [5] = target: Rap guanine nucleotide exchange factor 3 (Homo sapiens) (UniProt O95398); assay: Confirmatory qHTS for antagonist of cAMP-regulated guanine nucleotide exchange factor 3 (EPAC1) (AID 1645880); note: nearly all actives have a fitted effect of over 55% in size; note: potency is the fitted concentration of half-maximal effect
# Rap guanine nucleotide exchange factor 3 (Homo sapiens), sequence (O95398 whole entry, looked up): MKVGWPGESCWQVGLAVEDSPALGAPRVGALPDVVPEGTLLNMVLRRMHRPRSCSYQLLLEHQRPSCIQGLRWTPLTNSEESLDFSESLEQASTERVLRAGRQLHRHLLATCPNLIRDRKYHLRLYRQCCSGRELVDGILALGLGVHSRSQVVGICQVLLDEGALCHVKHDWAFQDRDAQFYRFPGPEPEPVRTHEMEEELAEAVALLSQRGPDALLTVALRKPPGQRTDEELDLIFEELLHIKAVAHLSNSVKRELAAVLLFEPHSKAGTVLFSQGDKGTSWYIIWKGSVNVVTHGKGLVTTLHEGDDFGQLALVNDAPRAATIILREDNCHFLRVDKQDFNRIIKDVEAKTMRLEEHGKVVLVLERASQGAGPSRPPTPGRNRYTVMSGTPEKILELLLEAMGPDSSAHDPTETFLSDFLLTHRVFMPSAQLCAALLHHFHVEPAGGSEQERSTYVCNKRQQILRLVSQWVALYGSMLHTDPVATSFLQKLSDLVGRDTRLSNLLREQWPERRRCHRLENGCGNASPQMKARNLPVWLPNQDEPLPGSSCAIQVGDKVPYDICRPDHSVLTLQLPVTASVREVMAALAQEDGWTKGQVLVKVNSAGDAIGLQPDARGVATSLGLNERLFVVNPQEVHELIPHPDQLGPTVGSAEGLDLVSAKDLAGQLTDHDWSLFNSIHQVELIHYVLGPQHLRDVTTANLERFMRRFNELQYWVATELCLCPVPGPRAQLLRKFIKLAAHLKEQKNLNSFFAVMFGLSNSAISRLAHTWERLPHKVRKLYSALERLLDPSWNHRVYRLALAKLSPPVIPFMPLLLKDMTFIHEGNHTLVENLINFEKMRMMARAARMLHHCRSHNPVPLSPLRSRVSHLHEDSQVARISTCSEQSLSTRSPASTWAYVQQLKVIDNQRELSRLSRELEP
# In short: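 Released BODIPY-GDP fluoresces less than Rap1-bound BODIPY-GDP; the signal is followed at 480/540 nm at 5-min intervals over 30 min, after 5 min at room temperature. Reactions contain 100 nM EPAC1, 250 nM RAP1B-BODIPY-GDP and 50 uM GDP; results are normalized to ATA and DMSO.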
# [6] = target: Rap guanine nucleotide exchange factor 3 (Homo sapiens) (UniProt O95398); assay: Confirmatory qHTS for agonist of cAMP-regulated guanine nucleotide exchange factor 3 (EPAC1) (AID 1645881);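 note: EPAC1 catalysed release of BODIPY-GDP from Rap1B seen as fluorescence loss; nearly all actives have a fitted effect of over 75% in size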
# [7] = target: Rap guanine nucleotide exchange factor 4 (Homo sapiens) (UniProt Q8WZA2); assay: Confirmatory qHTS for antagonist of cAMP-regulated guanine nucleotide exchange factor 4 (EPAC2) (AID 1645885); note: nearly all actives have a fitted effect of over 25% in size; note: potency is the fitted concentration of half-maximal effect
# Rap guanine nucleotide exchange factor 4 (Homo sapiens), sequence (Q8WZA2 whole entry, looked up): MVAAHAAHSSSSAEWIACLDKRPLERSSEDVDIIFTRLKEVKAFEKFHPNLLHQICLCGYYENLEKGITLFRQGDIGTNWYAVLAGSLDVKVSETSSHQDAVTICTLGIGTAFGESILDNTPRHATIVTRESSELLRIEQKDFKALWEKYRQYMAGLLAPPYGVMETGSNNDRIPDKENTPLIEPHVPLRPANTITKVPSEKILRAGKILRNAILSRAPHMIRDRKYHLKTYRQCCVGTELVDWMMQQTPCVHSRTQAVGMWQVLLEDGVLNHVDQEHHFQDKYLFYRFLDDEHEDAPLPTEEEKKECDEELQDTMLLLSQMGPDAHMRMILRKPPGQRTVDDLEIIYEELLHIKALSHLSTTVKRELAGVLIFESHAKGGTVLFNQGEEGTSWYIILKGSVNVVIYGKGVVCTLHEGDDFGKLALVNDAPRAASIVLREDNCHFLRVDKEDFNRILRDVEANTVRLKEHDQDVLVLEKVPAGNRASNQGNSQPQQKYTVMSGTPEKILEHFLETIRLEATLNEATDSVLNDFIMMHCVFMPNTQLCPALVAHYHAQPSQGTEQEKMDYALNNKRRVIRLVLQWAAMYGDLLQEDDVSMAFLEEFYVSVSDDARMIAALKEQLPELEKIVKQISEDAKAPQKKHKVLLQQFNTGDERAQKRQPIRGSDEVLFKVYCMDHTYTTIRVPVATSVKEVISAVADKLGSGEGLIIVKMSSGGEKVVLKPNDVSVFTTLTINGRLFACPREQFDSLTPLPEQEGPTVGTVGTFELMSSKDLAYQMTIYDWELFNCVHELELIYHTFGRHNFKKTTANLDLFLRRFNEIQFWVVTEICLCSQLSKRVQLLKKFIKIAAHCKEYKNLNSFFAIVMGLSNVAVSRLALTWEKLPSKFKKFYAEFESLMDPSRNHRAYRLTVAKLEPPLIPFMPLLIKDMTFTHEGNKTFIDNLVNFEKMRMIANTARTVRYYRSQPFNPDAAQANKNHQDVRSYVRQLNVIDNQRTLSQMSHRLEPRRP
# [8] = target: Cytochrome P450 2C9 (Homo sapiens) (UniProt P11712); assay: qHTS Assay for Inhibitors and Substrates of Cytochrome P450 2C9 (AID 883); note: nearly all actives have a fitted effect of over 60% in size; note: potency is the fitted concentration of half-maximal effect
# Cytochrome P450 2C9 (Homo sapiens), sequence (P11712 whole entry, looked up): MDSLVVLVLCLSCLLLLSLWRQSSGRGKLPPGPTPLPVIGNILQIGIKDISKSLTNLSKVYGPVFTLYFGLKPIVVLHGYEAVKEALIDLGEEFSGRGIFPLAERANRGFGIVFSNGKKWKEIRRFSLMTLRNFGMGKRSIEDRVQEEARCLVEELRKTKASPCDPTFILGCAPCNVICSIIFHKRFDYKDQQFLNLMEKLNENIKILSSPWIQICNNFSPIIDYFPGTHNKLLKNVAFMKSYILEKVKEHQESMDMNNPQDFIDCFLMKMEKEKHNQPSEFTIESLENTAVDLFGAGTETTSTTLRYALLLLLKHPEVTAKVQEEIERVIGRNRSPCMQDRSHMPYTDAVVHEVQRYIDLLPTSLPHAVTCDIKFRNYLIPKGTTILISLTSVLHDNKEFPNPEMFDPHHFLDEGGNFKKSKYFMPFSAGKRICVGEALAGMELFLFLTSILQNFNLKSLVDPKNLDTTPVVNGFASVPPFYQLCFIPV
# In short: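 Human CYP2C9 (10nM) with Luciferin-H at 100uM (its KM) in 25mM KPO4; compound preincubated 10 min at 37C, then NADPH regeneration for 60 min at 37C. Luciferin read by luminescence after detection reagent; normalized to 57uM sulphaphenazole as full inhibition.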
# [9] = Primary qHTS for inhibitors of nuclear receptor binding SET domain protein 2 (NSD2) in an RCH-ACV wild type WT cells (2C) (AID 1645877); note: potency is the fitted concentration of half-maximal effect; nearly all actives have a fitted effect of over 70% in size
# [10] = target: Rap guanine nucleotide exchange factor 4 (Homo sapiens) (UniProt Q8WZA2); assay: Confirmatory qHTS for agonist of cAMP-regulated guanine nucleotide exchange factor 4 (EPAC2) (AID 1645884);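 note: nucleotide exchange releases bodipy-GDP from Rap1 and this lowers its fluorescence; nearly all actives have a fitted effect of over 65% in size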
# [11] = qHTS Assay for Identification of Small Molecule Agonists for Thrombopoietin (TPO) Signaling Pathway (AID 917)
# In short: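 Luciferase reporter (Glycoprotein IIb promoter) in IL-3-deprived Ba/F3 cells carrying human TPO receptor; compounds co-added with 26 pM TPO, incubated 24 h, 37 C. Steadylite luminescence measured after 10 min.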
# [12] = target: Cytochrome P450 2D6 (Homo sapiens) (UniProt P10635); assay: Cytochrome P450 family 2 subfamily D member 6 (CYP2D6) small molecule antagonists: luciferase biochemical (cell-free) qHTS assay (AID 1645840; active = well fitted curve in the direction sought with a large enough effect in the repeat runs; an effect the other way counts as inactive or inconclusive; note: series mostly up to about 57 µM; nearly all actives have a fitted effect of over 55% in size)
# Cytochrome P450 2D6 (Homo sapiens), sequence (P10635 whole entry, looked up): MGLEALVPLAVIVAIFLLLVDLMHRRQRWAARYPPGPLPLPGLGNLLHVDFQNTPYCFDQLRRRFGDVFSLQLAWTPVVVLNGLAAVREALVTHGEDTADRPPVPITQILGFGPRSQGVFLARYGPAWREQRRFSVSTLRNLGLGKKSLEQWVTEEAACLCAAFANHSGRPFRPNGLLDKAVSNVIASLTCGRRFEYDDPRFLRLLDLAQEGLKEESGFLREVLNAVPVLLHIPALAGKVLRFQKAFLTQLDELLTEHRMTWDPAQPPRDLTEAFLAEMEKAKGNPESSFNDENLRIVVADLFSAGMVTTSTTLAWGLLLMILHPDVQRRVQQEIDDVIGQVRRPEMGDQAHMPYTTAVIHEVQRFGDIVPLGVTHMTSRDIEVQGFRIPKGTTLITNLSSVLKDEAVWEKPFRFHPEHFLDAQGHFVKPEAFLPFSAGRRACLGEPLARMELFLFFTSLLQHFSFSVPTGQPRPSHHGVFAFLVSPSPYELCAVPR
# In short: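 P450-Glo CYP2D6 system: proluciferin substrate converted by enzyme to luciferin, read by luminescence proportional to activity. Enzyme-substrate mix with compound 10 min at room temperature, then NADPH regeneration 1 h before detection reagent.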
# [13] = target: Cytochrome P450 2C9 (Homo sapiens) (UniProt P11712); assay: Cytochrome P450 family 2 subfamily C member 9 (CYP2C9) small molecule antagonists: luciferase biochemical (cell-free) qHTS assay (AID 1645842; active = well fitted curve in the direction sought with a large enough effect in the repeat runs; an effect the other way counts as inactive or inconclusive; note: series mostly up to about 57 µM; nearly all actives have a fitted effect of over 55% in size)
# In short: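 P450-Glo CYP2C9 system: proluciferin substrate with enzyme in mix containing 0.4% BSA, 10 min at room temperature, then NADPH regeneration solution added and incubated 1 h at 37C. Detection reagent stopped reaction; luminescence read after 20 min as RLU.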
# [14] = Confirmation and Secondary Assay for Modulators of Hemoglobin Beta Chain Splicing at IVS2 654 locus (AID 910);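 note: HeLa cells stably carrying EGFP split by mutant beta-globin IVS2-654 intron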
# In short: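 HeLa cells stably expressing EGFP interrupted by β-globin IVS2-654 intron, seeded overnight in Opti-MEM/2% FCS, then treated 2 days at 37 °C. Restored splicing read as total peak GFP intensity per well by laser scanning cytometry (488 nm excitation, 500–520 nm emission); 500 nM antisense PNA as control.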
# [15] = Confirmation and Secondary Assay for Modulators of Hemoglobin Beta Chain Splicing at IVS2 705 locus (AID 930);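 note: HeLa cells stably expressing the EGFP-705 splicing reporter; GFP fluorescence per well restored by corrected splicing of the IVS2-705 intron in EGFP; series mostly up to about 46 µM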
# In short: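 Read-out: total peak GFP fluorescence per well (488 nm excitation, 500-520 nm emission) by laser-scanning cytometry. Cells: HeLa EGFP-705 splicing reporter, 2 days compound exposure in Optimem/2% FCS.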
# [16] = target: Glutathione peroxidase 1 (Homo sapiens) (UniProt P07203); assay: Primary qHTS Assay for Inhibitors of Recombinant Selenoprotein Glutathione Peroxidase 1 (GPX1) (AID 1845191); note: nearly all actives have a fitted effect of over 65% in size
# Glutathione peroxidase 1 (Homo sapiens), sequence (P07203 whole entry, looked up): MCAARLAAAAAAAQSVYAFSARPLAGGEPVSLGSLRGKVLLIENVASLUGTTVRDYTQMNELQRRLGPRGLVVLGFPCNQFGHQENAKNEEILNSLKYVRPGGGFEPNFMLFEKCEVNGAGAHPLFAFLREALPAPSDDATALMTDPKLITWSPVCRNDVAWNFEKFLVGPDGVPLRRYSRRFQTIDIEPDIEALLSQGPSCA
# In short: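 GR-coupled readout: NADPH consumption tracked by fluorescence, ex 340/em 450 nm, at t=0 and after 15 min at RT. Final mix 10 nM GPX1, 1 mM GSH, 0.5 mM CHP, 0.5 mM NADPH, 100 nM GR, 0.01% BSA, following 30 min enzyme–compound preincubation.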
# [17] = target: Phospholipid hydroperoxide glutathione peroxidase GPX4 (Homo sapiens) (UniProt P36969); assay: Primary qHTS Assay for Inhibitors of Recombinant Selenoprotein Glutathione Peroxidase 4 (GPX4) (AID 1845192); settings: outcome: dose series up to 50 µM unless noted; note: nearly all actives have a fitted effect of over 65% in size
# Phospholipid hydroperoxide glutathione peroxidase GPX4 (Homo sapiens), sequence (P36969 whole entry, looked up): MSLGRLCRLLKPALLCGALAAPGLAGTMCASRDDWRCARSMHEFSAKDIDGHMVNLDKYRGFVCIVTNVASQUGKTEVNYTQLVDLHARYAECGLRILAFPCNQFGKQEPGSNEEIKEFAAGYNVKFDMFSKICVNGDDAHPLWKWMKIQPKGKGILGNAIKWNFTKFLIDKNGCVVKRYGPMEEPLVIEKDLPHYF
# In short: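 Steps: GPX4 plus compound, 30 min RT; add GR/GSH/NADPH master mix; start with cumene hydroperoxide; read 340/450 nm fluorescence at 0 and 15 min. Finals were 200 nM GPX4, 1 mM GSH, 0.5 mM CHP, 0.5 mM NADPH, 100 nM GR.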
# [18] = qHTS Assay for Identification of Small Molecule Antagonists for Thrombopoietin (TPO) Signaling Pathway (AID 918); settings: TPO-dependent cell signaling reporter, antagonist mode; note: potency is the fitted concentration of half-maximal effect; nearly all actives have a fitted effect of over 60% in size
# In short: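 Inhibition read as reduced luciferase luminescence after 24 h at 37 C in IL-3-deprived Ba/F3 cells carrying human TPO receptor and GPIIb-promoter reporter, stimulated with 26 pM TPO (final, its EC50) alongside compound.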
smiles,measurement,setting,value
C[C@@H](/C=C\c1cccc(Oc2ccc(F)cc2)c1)N(O)C(N)=O,Potency,[1],1.26 µM (active)
same,Potency,[2],inactive
same,Potency,[3],inactive
same,outcome,[4],inactive
same,Potency,[5],inactive
same,outcome,[6],inactive
same,Potency,[7],44.1 µM (active)
N#CC(=C(/N)Sc1ccccc1N)/C(C#N)=C(/N)Sc1ccccc1N,Potency,[8],inactive
same,Potency,[1],316 nM (active) and 3.16 µM (active)
same,Potency,[2],inactive
same,outcome,[4],inactive
same,Potency,[9],14.6 µM (active)
NC(C(=O)O)c1cc(O)c(Cl)c(O)c1 (stereo unspecified),Potency,[5],inactive
same,outcome,[6],inactive
same,outcome,[10],inactive
same,Potency,[7],inactive
COC(=O)C1=C(C)NC(C)=C([N+](=O)[O-])[C@H]1c1ccccc1C(F)(F)F,Potency,[8],15.8 µM (active) and 2 µM (active)
same,Potency,[1],12.6 µM (active)
same,Potency,[11],inactive
same,Potency,[2],inactive
same,Potency,[3],inactive
same,outcome,[4],inactive
same,outcome,[6],inactive
same,outcome,[10],inactive
same,Potency,[7],39.3 µM (active)
CC[C@H](C)N(C)C(=O)c1cc2ccccc2c(-c2ccccc2Cl)n1,Potency,[11],inactive
same,Potency,[5],inactive
same,outcome,[6],inactive
same,outcome,[10],inactive
Nc1ncnc2c1ncn2[C@@H]1O[C@H](COP(=O)(O)OP(=O)(O)O)[C@@H](O)[C@H]1O,Potency,[1],inactive
O=C1CC[C@H](C(=O)O)N1,Potency,[12],inactive
same,Potency,[13],inactive
CCOC(=O)C(CCc1ccccc1)NC1CCc2ccccc2N(CC(=O)O)C1=O (stereo unspecified),outcome,[14],inactive
same,outcome,[15],inactive
C[C@@H](C(=O)O)c1ccc(-c2ccccc2)c(F)c1,outcome,[14],inactive
same,outcome,[15],inactive
same,Potency,[12],inactive
same,Potency,[13],inactive
CCOC(=O)[C@@]12C[C@@H]1/C(=N/O)c1ccccc1O2,Potency,[3],inactive
same,outcome,[4],inactive
same,Potency,[5],inactive
same,outcome,[6],inactive
same,outcome,[10],inactive
same,Potency,[7],inactive
CCCCC/C=C\C/C=C\C/C=C\C/C=C\CCCC(=O)O,outcome,[14],inactive
same,outcome,[15],inactive
same,Potency,[5],49.8 µM (active)
same,outcome,[6],inactive
same,outcome,[10],inactive
same,Potency,[7],44.1 µM (active)
COC(=O)C1=C(C)NC(C)=C([N+](=O)[O-])[C@@H]1c1ccccc1C(F)(F)F,Potency,[8],158 nM (active)
same,outcome,[6],inactive
same,outcome,[10],inactive
same,Potency,[7],35 µM (active)
CN[C@@H]1[C@H](O)[C@H](O[C@@H]2[C@H](O)[C@@H](O[C@H]3O[C@H]([C@@H](C)NC)CC[C@H]3N)[C@@H](N)C[C@H]2N)OC[C@]1(C)O,outcome,[16],inactive [at 9.52 µM]
same,outcome,[17],inactive [at 9.73 µM]
C[N+](C)(C)CCC(=O)c1cccc2ccccc12,Potency,[18],2.51 µM (active)
same,Potency,[2],inactive
same,Potency,[3],inactive
same,outcome,[4],inactive
CCCCOc1cc(C[C@@H]2CNC(=O)N2)ccc1OC,Potency,[8],inactive
same,outcome,[14],inactive
same,Potency,[11],inactive
same,outcome,[15],inactive
same,Potency,[3],inactive
NC(N)=NN=Cc1c(Cl)cccc1Cl,Potency,[3],inactive
Cc1cccc(/C=C\c2ccccc2)n1,Potency,[8],inactive and 3.98 µM (active)
same,Potency,[3],inactive
C=CCN1CCc2cc(O)c(O)cc2[C@H](c2ccccc2)C1,Potency,[18],5.01 µM (active)
same,Potency,[3],inactive
CC(C)=CCC/C(C)=C/CC/C(C)=C/CO,Potency,[1],inactive
same,outcome,[14],inactive
same,outcome,[15],inactive
same,outcome,[6],inactive
same,outcome,[10],inactive
same,Potency,[7],31.2 µM (active)
CO[C@@]12C[C@@H](COC(=O)c3cncc(Br)c3)CN(C)[C@H]1Cc1cn(C)c3cccc2c13,Potency,[8],inactive
COc1ccc2c(c1)c(CC(=O)N1CCOCC1)c(C)n2C(=O)c1ccc(Cl)cc1,Potency,[8],39800 nM (active)
same,Potency,[1],5.01 µM (active)
same,Potency,[11],inactive
same,Potency,[3],inactive
same,outcome,[4],inactive
COc1cc([C@@H]2c3cc4c(cc3C(O[C@@H]3O[C@@H]5CO[C@@H](c6cccs6)OC5[C@H](O)[C@H]3O)C3COC(=O)[C@@H]32)OCO4)cc(OC)c1O (stereo partly specified),Potency,[16],inactive
same,Potency,[17],inactive
C[C@H]1C=C2C=C[C@H](C)[C@H](CC[C@@H]3C[C@@H](O)CC(=O)O3)[C@H]2[C@@H](OC(=O)[C@@H](C)CCO)C1,outcome,[6],inactive
same,outcome,[10],inactive
N[C@H](Cc1ccccc1)C(=O)O,Potency,[16],inactive
same,Potency,[17],inactive
CC#CCOC(=O)c1c(C)nc2sc3c(c2c1N)CC[C@@H](O)C3,Potency,[8],inactive
same,Potency,[1],3.16 µM (active)
same,Potency,[2],5.01 µM (active)

# Reference: PubChem BioAssay (NCATS)
